# According to PubChem BioAssay (EPA / NIEHS):
# Results filed as inconclusive are left out. The source made the active and inactive calls. How the source made its calls: active means hit-call score of the fitted dose curve at least 0.9, where 1 is the maximum; inconclusive means response in the unintended direction; inactive means score below 0.9.
# Biological target: Androgen receptor (Homo sapiens) (UniProt P10275)
# Assay: ATG_AR_TRANS: Attagene TRANS-FACTORIAL HepG2 Assay for human Androgen Receptor (AR) (AID 2282973)
# Conditions: HepG2 Attagene TRANS-FACTORIAL AR reporter transcription
# How it was run: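 Transfected HepG2, 24 h treatment, chimeric NR-Gal4 driving GAL4-UAS reporters. mRNA induction by RT-PCR/capillary electrophoresis fluorescence; DMSO as negative control and baseline.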
# Sequence of Androgen receptor (Homo sapiens) (P10275 whole entry, looked up): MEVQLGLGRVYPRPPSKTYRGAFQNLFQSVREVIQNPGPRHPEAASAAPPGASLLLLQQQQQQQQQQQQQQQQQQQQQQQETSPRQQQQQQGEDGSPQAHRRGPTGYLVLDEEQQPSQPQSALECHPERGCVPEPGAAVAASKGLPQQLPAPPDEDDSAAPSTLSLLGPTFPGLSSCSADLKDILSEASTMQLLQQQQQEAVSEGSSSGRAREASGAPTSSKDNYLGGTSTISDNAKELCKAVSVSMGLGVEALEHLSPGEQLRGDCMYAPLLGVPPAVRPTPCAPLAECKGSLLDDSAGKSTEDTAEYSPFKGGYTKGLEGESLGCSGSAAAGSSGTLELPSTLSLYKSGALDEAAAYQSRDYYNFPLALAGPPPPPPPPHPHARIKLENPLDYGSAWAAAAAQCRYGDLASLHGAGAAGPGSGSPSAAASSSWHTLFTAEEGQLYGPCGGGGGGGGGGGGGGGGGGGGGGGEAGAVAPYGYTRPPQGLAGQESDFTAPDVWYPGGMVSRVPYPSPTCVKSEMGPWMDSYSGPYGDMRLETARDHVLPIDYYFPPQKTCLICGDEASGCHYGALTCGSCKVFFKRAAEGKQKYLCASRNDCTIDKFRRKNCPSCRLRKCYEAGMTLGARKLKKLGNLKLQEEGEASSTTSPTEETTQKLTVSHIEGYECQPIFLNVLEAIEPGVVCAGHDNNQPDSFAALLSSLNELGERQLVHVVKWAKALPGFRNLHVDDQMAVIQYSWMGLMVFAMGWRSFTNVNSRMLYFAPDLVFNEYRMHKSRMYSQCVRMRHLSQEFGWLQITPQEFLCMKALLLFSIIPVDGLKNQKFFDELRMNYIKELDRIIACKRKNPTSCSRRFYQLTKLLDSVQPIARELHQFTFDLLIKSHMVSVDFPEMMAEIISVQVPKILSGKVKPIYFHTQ
row,SMILES,outcome
1,COc1ccc(C(C)=O)cc1,inactive
2,O=C1OC(=O)C(F)(F)C1(F)F,inactive
3,C=CC(=O)OCC(CO)(COCC(COC(=O)C=C)(COC(=O)C=C)COC(=O)C=C)COC(=O)C=C,inactive
4,OCCC(F)(F)C(F)(F)C(F)(F)C(F)(F)F,inactive
5,O=C(C=C(O)C(F)(F)F)C(F)(F)F,inactive
6,C=CC(F)(F)C(F)(F)C(F)(F)C(F)(F)F,inactive
7,COc1cc(/C=C/C(=O)CC(=O)/C=C/c2ccc(O)c(OC)c2)ccc1O,inactive
8,CCCCCCCCCCCCCC(=O)OCC(O)CO (stereo not given),inactive
9,Cc1ccc(O)cn1,inactive
10,CC(C)(C)NC(N)=O,inactive
11,C=CC(=O)OCCCCCCOC(=O)C=C,inactive
12,CCCCCCCC(OC)OC,inactive
13,CC1(C)CCC(C)(C)c2cc(C(=O)Nc3ccc(C(=O)O)cc3)ccc21,inactive
14,COC(=O)C(F)(F)C(F)(F)C(F)(F)C(F)(F)C(F)(F)F,inactive
15,CCN(CC)c1ccc(C=O)cc1,inactive
16,CCOC(OCC)C(=O)c1ccccc1,inactive
17,O=S(=O)(O)CCC(F)(F)C(F)(F)C(F)(F)C(F)(F)F,inactive
18,C=CC(=O)OCCOC(=O)C=C,inactive
19,O=C1CCCCCCCCCCCC(=O)OCCO1,inactive
20,C=C(C)[C@@H]1CC=C(C)C(=O)C1,inactive

row,SMILES,outcome
1,CCN(CC)c1ccc(C(=C2C=CC(=[N+](CC)CC)C=C2)c2ccc(S(=O)(=O)O)cc2S(=O)(=O)[O-])cc1,inactive
2,C=C(C)C1CC=C(C)C(=O)C1 (stereo not given),inactive
3,CC1=CCC2C(=O)OC(=O)C2C1 (stereo not given),inactive
4,O=S(=O)(O)CCC(F)(F)C(F)(F)C(F)(F)C(F)(F)C(F)(F)C(F)(F)C(F)(F)C(F)(F)F,inactive
5,CC=CC(F)(F)C(F)(F)C(F)(F)F,inactive
6,NNC(=O)OCc1ccccc1,inactive
7,O=C(O)c1ccccc1C(=O)OCc1ccccc1,inactive
8,OCCNCc1ccccc1,inactive
9,c1ccc2[nH]ccc2c1,inactive
10,CCN(CC)c1ccc2c(c1)Oc1cc(N(CC)CC)ccc1C21OC(=O)c2ccccc21,inactive
11,C=C(C)C(=O)OCC(F)(F)C(F)(F)C(F)(F)C(F)F,inactive
12,CC(C=O)Cc1ccc(C(C)(C)C)cc1 (stereo not given),inactive
13,O=C(O)c1cc(Cl)cc([N+](=O)[O-])c1Cl,inactive
14,CC(=O)c1ccc[nH]1,inactive
15,O=P(O)(O)CCC(F)(F)C(F)(F)C(F)(F)C(F)(F)C(F)(F)C(F)(F)F,inactive
16,OCCN1CN(CCO)CN(CCO)C1,inactive
17,Cc1cc(C(=C2C=CC(=Nc3ccc(S(=O)(=O)O)cc3)C=C2)c2ccc(Nc3ccc(S(=O)(=O)O)cc3)cc2)cc(S(=O)(=O)O)c1N,inactive
18,CCCCC[C@H](O)CC(=O)CCc1ccc(O)c(OC)c1,inactive
19,O=C(O)C(F)(F)C(F)(F)C(F)F,inactive
20,C=CC(=C)CCCC(C)(C)OC(C)=O,inactive
